CHT block = inhibitors of human choline transporter CHT; B-score at 10 µM; High affinity choline transporter 1 (Homo sapiens), Q9GZV3; CHT-expressing cells, membrane potential dye, choline response; hits give low values; 0.86% of 310,000 active; AID 488975, 2010;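 active = B-score over 3 SD under the library average, and starting fluorescence ratio not unusually high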;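 note: choline stimulus applied at its EC90 after an EC20 pre-addition; B-score computed on integrated fluorescence ratio after choline addition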
AI-2 QS modul = Vibrio harveyi AI-2 quorum sensing modulators, primary screen, JMH597 strain, luminescence/OD600 ratio | 0.4% of 300,000 active | AID 2094, 2009 | activity change, % at 7.5 µM | Vibrio harveyi JMH597 AI-2 luminescence/OD600 ratio, 9 h; hits give low values; strain lacks LuxN and CqsS sensors; 0 = neutral-control median; in the data active = activity change below about -75%, passing the limit was not always enough; inconclusive = no clear call, values can overlap the other calls;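 note: luminescence divided by OD600 gain over 9 h not by final OD600 alone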
CHT allo act = CHT positive allosteric modulators, primary screen, cell-based, membrane potential dye, choline EC20; High affinity choline transporter 1 (Homo sapiens), Q9GZV3; CHT-expressing cells; hits give high values; LV-AA mutant CHT in HEK293 cells; B-score at 10 µM; 0.49% of 310,000 active; AID 488977, 2010;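 active = initial fluorescence not abnormally high and integrated response B-score, plate-corrected, over 3 SD above library mean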
ALR H2O2 inh = inhibitors of human ALR sulfhydryl oxidase, primary screen, biochemical, H2O2 detection, HRP-luminol luminescence, single point; 3.8% of 290,000 active; inhibition, % (concentration not given with the values); FAD-linked sulfhydryl oxidase ALR (Homo sapiens), P55789; purified ALR, DTT oxidation;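 active = mean replicate inhibition above about 79%, with every replicate also reaching it, limit read from the data; inconclusive = only one of the two criteria met; inactive = mean below limit and not every replicate reaching it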
Target sequence (P55789 whole entry, looked up): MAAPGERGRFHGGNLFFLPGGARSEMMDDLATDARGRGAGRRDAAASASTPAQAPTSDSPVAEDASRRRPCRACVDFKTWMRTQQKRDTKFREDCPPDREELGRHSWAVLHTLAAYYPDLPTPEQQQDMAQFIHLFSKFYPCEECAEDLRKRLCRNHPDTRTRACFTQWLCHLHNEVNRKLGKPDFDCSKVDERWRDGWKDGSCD
PREPL inh = PREPL enzyme inhibitors, primary screen, biochemical, fluorescence polarization | Prolyl endopeptidase-like (Homo sapiens), Q4J6C6 | recombinant PREPL, fluorescence polarization activity-based probe | inhibition, % at 5.96 µM | 0.68% of 320,000 active; in the data active = inhibition above about 43%;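 note: 0% = enzyme with DMSO and 100% = wells lacking enzyme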
Starred values were filed as active, the others as inactive; i = inactive; ? = inconclusive; . = not tested or not shown. Compounds with a hit are over-represented: about 5% of the library has one in this group of screens.

SMILES	CHT block	AI-2 QS modul	CHT allo act	ALR H2O2 inh	PREPL inh
Oc1ccc(/C=C/c2ccc3ccccc3n2)cc1	i	-6	i	30	32
S=C(c1ccc(N2CCCC2)cc1)N1CCCCC1	i	.	i	99*	3
Cc1[nH]nc2c1C(c1cn[nH]c1-c1ccc(F)cc1)C(C#N)=C(N)O2 (stereo not given)	i	26	i	92*	18
O=C(NCC(O)CO)c1csc(Nc2cccc3ccccc23)n1 (stereo not given)	i	8	i	-8	-4
COc1cccc(-c2cc(N)nn2C(=O)Nc2ccc(Cl)cc2)c1	i	17	i	100*	-3
CCOC(=O)c1c(C)c(C(=O)NCc2ccc3c(c2)OCO3)c(C)n1CC	i	25	i	-18	1
O=C(COc1cccc2ccccc12)Nc1ccc(Cl)cc1C(=O)O	-7.3*	39	i	-2	1
CC(C)(C)n1cnc2cc(NS(=O)(=O)c3ccccc3)ccc21	i	26	i	2	8
COc1cccc(/C=N/NC(=O)CNC(=O)c2ccncc2)c1O	i	23	i	91*	-2
O=C1CC[C@@H](O)CCN1CC[C@H](Sc1ccccc1)c1ccccc1	i	11	i	31	3
NC(=O)COc1ccc(Nc2nnc(-c3ccc(O)cc3)c3ccccc23)cc1	i	12	i	99*	-1
COc1cc(C(C[N+](=O)[O-])c2c(C)[nH]c3ccccc23)ccc1O (stereo not given)	i	9	i	99*	0
O=C(CCNC(=O)N1CC(=O)Nc2ccccc21)Nc1ccc(Br)cc1F	i	16	i	0	-38
CCn1cc(SCC(=O)N2CCc3ccccc32)c2ccccc21	i	45	i	98*	11
COc1cccc(NC(=O)CSc2nc3c(c(=O)n2C)SC(C)C3)c1 (stereo not given)	i	7	i	99*	0
CCOc1ccc(CNc2ccc(N3CCN(Cc4ccccc4)CC3)cc2)cc1	i	15	i	57	17
Cc1ccccc1N1CCN(Cc2c(C#N)c3ccccc3n2C)CC1	i	18	i	-1	14
Cn1c(SCC(=O)Nc2ccccc2)nc(O)cc1=O	i	21	i	99*	6
Cc1ccc(S(=O)(=O)Nc2ccc(N3CCCCC3)cc2)cc1	i	-25	i	98*	-6
COc1ccc(N2C(=O)CS(=O)C(c3ccccc3)C2=O)cc1 (stereo not given)	i	-14	i	98*	4
C=CCn1c(Cc2cccc3ccccc23)n[nH]c1=S	i	4	i	92*	4
Cc1ccc(C2C(C#N)=C(N)OC3=C2C(=O)CC(C)(C)C3)s1 (stereo not given)	i	14	i	9	-6
CC1(c2cccc(Br)c2)NC(=O)N(CC(=O)Nc2ccc3c(c2)OCO3)C1=O (stereo not given)	.	.	.	2	10
Cc1ccc(C(=O)/C=C/c2ccco2)c(O)c1	i	16	i	98*	-4
CC(C)c1ccc(S(=O)(=O)N2CCN(CC(=O)Nc3ccc(Cl)cc3F)CC2)cc1	.	.	.	-2	-6
SMILES	CHT block	AI-2 QS modul	CHT allo act	ALR H2O2 inh	PREPL inh
Cc1ccc(-c2nc(CSCC(=O)N3CCOCC3)c(C)o2)cc1	i	29	i	99*	3
CN(C)C(CNC(=O)CSc1nc2sc3c(c2c(=O)n1C)CCCC3)c1ccccc1 (stereo not given)	.	.	.	-5	29
CC(NC(=O)COC(=O)CCC(=O)c1ccc(F)cc1)c1ccccc1 (stereo not given)	.	.	.	2	4
CCOC1=C/C(=C/c2c(N)n3oc(C)cc3nc2=O)C=CC1=O	i	5	i	91*	3
CC(/C=C1\N=C(SCc2ccccc2Cl)SC1=O)=C\c1ccccc1	i	12	i	99*	12
C/C(N)=C(/C#N)C(=O)CSc1cc(C)c2cc(C)cc(C)c2n1	i	-2	i	96*	2
C[C@H]1COc2c(N3CCN(C)CC3)c(F)cc3c(=O)c(C(=O)O)cn1c23	i	19	8.9*	16	-4
CN(C)c1ccc(/C=N/OC(=O)Nc2ccccc2)cc1	i	-57	i	84*	11
CC1CCCC(C)N1C(=O)CSc1nc2ccccc2s1 (stereo not given)	i	49	i	98*	-1
O=C(CN1CCN(c2ccc(O)cc2)CC1)Nc1ccc(S(=O)(=O)N2CCCC2)cc1	.	.	.	88*	6
CC(Sc1nncs1)C(=O)NCC(=O)Nc1ccc(F)c(F)c1F (stereo not given)	i	22	i	-5	-1
COC(=O)C1=C(COc2ccccc2)NC(=O)NC1c1ccc2ccccc2c1 (stereo not given)	i	10	i	-5	-28
CCOc1cc(/C=C2\C(=O)NN(c3ccccc3)C2=O)cc([N+](=O)[O-])c1O	i	65	i	95*	2
N/C(=N\c1nc(CSc2ccccn2)cc(=O)[nH]1)Nc1ccc(Cl)cc1Cl	i	12	i	-8	6
Cc1nc(N2CCN(C)CC2)c2cc(-c3ccccc3)sc2n1	i	.	i	97*	-134
CCc1ccc(S(=O)(=O)c2nnn3c2nc(N2CCOCC2)c2ccccc23)cc1	i	18	i	-11	5
COc1ccc(C(=O)NNS(=O)(=O)c2ccccc2)cc1	i	41	i	.	2
CCOc1ccc(N(C)S(=O)(=O)c2ccc(C)c(C(=O)Nc3nnc(C4CC4)s3)c2)cc1	.	.	.	0	4
CCC(C)(C)NC(=O)C(c1cccnc1)N(C(=O)c1csnn1)c1ccccc1 (stereo not given)	i	0	i	-4	-2
Cn1c(C(=O)NCc2cccnc2)cc2sc(Cl)cc21	i	11	i	94*	5
C#CCOCCOCCOCCNc1nc(N2CCN(C(=O)CCCCCCCCCCNC(=O)[C@H](CCCCN)n3cc(C[C@@H](C)CC)nn3)CC2)nc(N2CCN(C(=O)CCCCCCCCCCNC(=O)[C@@H]([C@H](C)O)n3cc(C)nn3)CC2)n1	i	.	i	-21	35
Cc1cccc(N2CCN(C(=O)c3nn(C)c4c3CS(=O)(=O)c3ccccc3-4)CC2C)c1 (stereo not given)	i	.	i	19	1
CN1C(=O)Nc2cccc3cccc1c23	i	22	i	44	18
CN1C(=O)CC(N2CCN(c3ccc(Cl)cc3)CC2)C1=O (stereo not given)	i	38	i	98*	7
COc1cc(/C=C2/C(=O)N(c3ccc(Br)cc3)N=C2C)cc(OC)c1OC	.	16	.	.	.
CCOc1ccc(C(=O)NCC(=O)NCC(c2ccccc2OC)N2CCCC2)cc1 (stereo not given)	i	3	i	1	3
Cc1ccccc1COC(=O)c1cc([N+](=O)[O-])ccc1N1CCOCC1	i	28	i	-2	19
CCS(=O)(=O)N1CCN=C1SCc1ccc(F)cc1	i	17	i	89*	3

Screening data: PubChem BioAssay, several laboratories
